Hits are enriched below; roughly 11% of the tested compounds scored in any of these assays.
hNpr1 antagonist: blocks ANP-stimulated signaling of human Npr1 receptor | P16066 | HEK293 hNpr1 GloSensor cGMP, ANP-stimulated luminescence | Potency, µM (titrated, usually from 46.3 µM), actives largely listed as inhibitors | actives 1.6% (n = 76,000) | AID 1347048; calls by dose curve; further: nearly all actives have a fitted effect of over 60% in size
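HEK293 cells stably expressing human Npr1 and cGMP GloSensor pGS-40F, loaded 2 h with 2% GloSensor reagent, given compound 30 min at room temperature. Luminescence read before and 20 min after 0.1 nM hNppA.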
3T3 cytotox: NIH 3T3 cell cytotoxicity; AID 1345082; Potency, µM (titrated, usually from 96.7 µM), most hits filed as inhibitors; NIH 3T3 viability, CellTiter-Glo ATP luminescence, 48-72 h; actives 4.3% (n = 94,000); further: nearly all actives have a fitted effect of over 55% in size
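First NIH 3T3 cells are plated at 400 cells/well; next compound is pinned in; then plates incubate 48 or 72 hr at 37 °C; finally CellTiter-Glo is added and luminescence read after 10 min.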
FLuc inh: blocks purified firefly luciferase enzyme activity. AID 1347043. actives 2.5% (n = 76,000). P08659. Potency, µM (series often up to 115 µM), most hits filed as inhibitors. purified P. pyralis luciferase, luminescence, biochemical; further: nearly all actives have a fitted effect of over 65% in size
Target sequence (P08659 whole entry, looked up): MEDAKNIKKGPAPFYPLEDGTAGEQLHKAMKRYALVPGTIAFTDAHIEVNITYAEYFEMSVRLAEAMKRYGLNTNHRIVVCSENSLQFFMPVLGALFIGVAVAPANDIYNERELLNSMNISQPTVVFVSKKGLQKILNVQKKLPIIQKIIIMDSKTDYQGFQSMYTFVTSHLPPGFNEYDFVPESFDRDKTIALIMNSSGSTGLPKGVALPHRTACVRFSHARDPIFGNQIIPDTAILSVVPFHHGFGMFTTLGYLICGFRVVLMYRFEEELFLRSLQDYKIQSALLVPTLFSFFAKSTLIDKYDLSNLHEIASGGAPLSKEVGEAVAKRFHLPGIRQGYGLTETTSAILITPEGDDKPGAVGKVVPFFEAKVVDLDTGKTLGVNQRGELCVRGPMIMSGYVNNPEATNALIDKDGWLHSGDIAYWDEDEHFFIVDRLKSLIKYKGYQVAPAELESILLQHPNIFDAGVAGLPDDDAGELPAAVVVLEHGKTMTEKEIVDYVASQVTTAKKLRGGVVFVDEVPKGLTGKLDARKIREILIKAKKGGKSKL
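Biochemical qHTS: compound (6-point titration) added to 10uM D-luciferin plus 10uM ATP in Tris acetate pH 7.5 buffer with Mg, Tween-20 and BSA, then purified enzyme at 10nM; light output imaged.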
HEK293 tox: cytotoxic compounds in HEK 293 cells; HEK 293 viability, ATP luminescence (CellTiter-Glo), 48-72 h; Potency, µM (top dose mostly 115 µM), usual class: inhibitors; actives 6.6% (n = 94,000); AID 1345083; further: nearly all actives have a fitted effect of over 60% in size
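Read-out: CellTiter-Glo ATP luminescence. Cells: HEK 293, 250 cells/well. Exposure: 48 or 72 hr, 37 degree Celsius.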
Large screens that a line does not name were inactive. Unless noted, the call rests on the fitted dose curve; in most records, active means well fitted curve in the direction sought with a large enough effect; inconclusive means small, poorly fitted or top-dose-only effect, or another doubt; inactive means no such curve, though single readings can be large; an effect the other way counts as inactive or inconclusive.

O=C(Nc1ccccc1)O[C@@H]1CO[C@H]2[C@@H]1OC[C@@H]2n1nnnc1-c1ccc2c(c1)OCCO2	FLuc inh 44.7µM
COc1cccc(NC(=O)c2ccc3c(c2)NC(C)(COc2ccc4[nH]ccc4c2)CO3)c1 (centres undefined)	3T3 cytotox 12.6µM, HEK293 tox 25.1µM
CN1C(=O)C2(CCN(C(=O)CCC3CCCCC3)CC2)c2ccccc21	3T3 cytotox inconclusive, HEK293 tox 45µM
CC(=O)N1CC2(CCCN(Cc3ccc(Cl)cc3)C2)Cc2ccccc21 (centres undefined)	HEK293 tox inconclusive (no result: hNpr1 antagonist, FLuc inh)
CCc1noc(CC2CCOC3(CCN(S(=O)(=O)c4c(C)cc(C)cc4C)CC3)C2)n1 (centres undefined)	hNpr1 antagonist inconclusive, 3T3 cytotox inconclusive, HEK293 tox inconclusive
O=C(Nc1ccc(Cl)cc1)NC1CCN(CCn2nc3n(c2=O)CCCC3)C1 (centres undefined)	3T3 cytotox inconclusive (no result: hNpr1 antagonist, FLuc inh)
O=C(O)CCC(=O)N1CCC2(CC1)Cc1ccccc1N(C(=O)c1ccc(Cl)cc1)C2	3T3 cytotox 32µM (no result: hNpr1 antagonist, FLuc inh)
COc1ccc(-c2cnc3n[nH]c(-c4ccc(F)cc4C)c3n2)cc1OC	3T3 cytotox 28µM, HEK293 tox 28µM
Cc1cc(C)cc(-c2ccc(CN3CCCC(N[S+](=O)([O-])c4cccs4)C3)cc2)c1 (centres undefined)	3T3 cytotox 32µM, HEK293 tox 35µM (no result: hNpr1 antagonist, FLuc inh)
Cc1cc(=O)n(CC(=O)NCc2ccc(F)cc2)c(N2CCc3ccccc3C2)n1	3T3 cytotox inconclusive, HEK293 tox 45µM
CCC1(N2CCN(C(=O)c3cc(F)ccc3Cl)CC2)CCN(C(=O)C(C)C)C1 (centres undefined)	none
O=C(NC1CC1)c1nc(-c2cc(Cl)cc(Cl)c2)c2ccccn12	HEK293 tox inconclusive
Cc1ccccc1C(=O)N(C)Cc1ccc(-c2ccccc2)cc1	hNpr1 antagonist inconclusive, 3T3 cytotox 50µM, HEK293 tox inconclusive
O=C(Nc1cccc(Cl)c1)c1ccnc(-c2nnc3ccc(N4CCOCC4)nn23)c1	3T3 cytotox inconclusive, HEK293 tox inconclusive
COCCN1Cc2ccccc2N(CC(O)COc2ccccc2)CCC1=O (centres undefined)	HEK293 tox inconclusive (no result: hNpr1 antagonist, FLuc inh)
COc1ccccc1Cn1c(=O)c(C(=O)NC(C)C)nc2cccnc21	HEK293 tox inconclusive (no result: hNpr1 antagonist, FLuc inh)
Cc1ccc(-c2nnc(C3CN(C(=O)Cc4ccccc4)CC34CCOCC4)o2)cc1 (centres undefined)	HEK293 tox inconclusive
COCCNC(=O)Cc1c[nH]c2ncc(-c3ccc(OC)cc3)cc12	3T3 cytotox 22µM, FLuc inh inconclusive, HEK293 tox inconclusive
CCCn1cnc2c1CN(S(=O)(=O)c1cccc3c(N(C)C)cccc13)[C@H](C(=O)OC)C2	3T3 cytotox inconclusive, HEK293 tox inconclusive
CN1CCC(N[C@H]2C[C@@H](Cc3cc(-c4ccc(F)cc4)on3)C2(C)C)CC1	hNpr1 antagonist inconclusive, 3T3 cytotox 7.08µM, FLuc inh 63.1µM, HEK293 tox 8.91µM
Cc1ccc(-c2cc3c(ccn3C)c(C(=O)NCCc3cnc[nH]3)n2)cn1	3T3 cytotox 28.2µM, HEK293 tox inconclusive
Cc1cc(C)cc(-c2ccc(CN3CCCC(NC(=O)C(C)C)C3)cc2)c1 (centres undefined)	none (no result: hNpr1 antagonist, FLuc inh)
COc1cccc(-c2ccc(CN3CCCC(NC(=O)Nc4ccccc4)C3)cc2)c1 (centres undefined)	3T3 cytotox 22µM, HEK293 tox inconclusive (no result: hNpr1 antagonist, FLuc inh)
CCN1CC(CN(C)Cc2cn(-c3ccccc3C)nc2-c2ccc(OC)c(F)c2)CC1=O (centres undefined)	3T3 cytotox inconclusive, HEK293 tox 22µM
Cc1cc(C)cc(C(=O)NC2CCN(C(=O)c3cc4c(=O)[nH]c(C)cn4n3)CC2)c1	none
Cc1ccc(NC(=O)N[C@H]2C[C@@H](c3nc(-c4ccccn4)no3)N(C)C2)cc1	HEK293 tox inconclusive
C[C@H]1[C@@H]2[C@@H](O)C([C@H](C)C(=O)NCc3ccccn3)CC[C@@]2(C)CC[C@@H]1NC(=O)c1ccccc1 (some centres undefined)	none
CN(C(=O)c1cc(-c2cc(Cl)cc(Cl)c2)nc2c1cnn2C)c1ccccc1	3T3 cytotox inconclusive, HEK293 tox 40µM (no result: hNpr1 antagonist, FLuc inh)
COc1ncc(CN2CCC3(CC2)OC(=O)N(Cc2ccccc2)C3(C)c2ccccc2)cn1 (centres undefined)	HEK293 tox inconclusive
COc1cc(C(=O)NC2CCCc3c2[nH]c2ccccc32)cc(OC)c1OC (centres undefined)	3T3 cytotox inconclusive, HEK293 tox inconclusive
CC(=O)NC[C@@H]1C=C(C)[C@H](Cc2nnc(-c3cncn3C)o2)C[C@H]1C(C)C	none
CCc1noc(-c2ccn3c(CNC(=O)c4ccc(C)c(C)c4)nnc3c2)n1	none
CN(c1ccccc1)c1ccc2nnc(-c3cc(C(=O)N4CC(O)C4)ccn3)n2n1	3T3 cytotox 100µM, HEK293 tox inconclusive

Screening results (PubChem)
